Results filed as inconclusive are left out. A number with no mark means an inactive call. Activity calls are given as the source filed them. Calls come from the whole dose curve.
Target: Thyrotropin receptor (Homo sapiens) (UniProt P16473)
Assay: qHTS assay to identify small molecule antagonists of the thyroid stimulating hormone receptor (TSHR) signaling pathway (AID 1259385); note: nearly all actives have a fitted effect of over 20% in size
Details: TSHR-HEK293 cAMP HTRF, TSH-stimulated antagonist mode; series mostly up to 92.4 µM; activity change, negative = inhibition: at the top concentration
In short: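 Antagonist mode: compound-treated TSHR-expressing HEK293 cells were stimulated with 1.5 ng/mL TSH (final) in presence of Ro20-1724 for 30 min at RT. HTRF cAMP detection after 1 h; each compound tested at 15 concentrations, triplicate.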
% is set by controls: 0 for no effect and ±100 for the full control effect; potency is the fitted concentration of half-maximal effect.

Thyrotropin receptor (Homo sapiens), sequence (P16473 whole entry, looked up): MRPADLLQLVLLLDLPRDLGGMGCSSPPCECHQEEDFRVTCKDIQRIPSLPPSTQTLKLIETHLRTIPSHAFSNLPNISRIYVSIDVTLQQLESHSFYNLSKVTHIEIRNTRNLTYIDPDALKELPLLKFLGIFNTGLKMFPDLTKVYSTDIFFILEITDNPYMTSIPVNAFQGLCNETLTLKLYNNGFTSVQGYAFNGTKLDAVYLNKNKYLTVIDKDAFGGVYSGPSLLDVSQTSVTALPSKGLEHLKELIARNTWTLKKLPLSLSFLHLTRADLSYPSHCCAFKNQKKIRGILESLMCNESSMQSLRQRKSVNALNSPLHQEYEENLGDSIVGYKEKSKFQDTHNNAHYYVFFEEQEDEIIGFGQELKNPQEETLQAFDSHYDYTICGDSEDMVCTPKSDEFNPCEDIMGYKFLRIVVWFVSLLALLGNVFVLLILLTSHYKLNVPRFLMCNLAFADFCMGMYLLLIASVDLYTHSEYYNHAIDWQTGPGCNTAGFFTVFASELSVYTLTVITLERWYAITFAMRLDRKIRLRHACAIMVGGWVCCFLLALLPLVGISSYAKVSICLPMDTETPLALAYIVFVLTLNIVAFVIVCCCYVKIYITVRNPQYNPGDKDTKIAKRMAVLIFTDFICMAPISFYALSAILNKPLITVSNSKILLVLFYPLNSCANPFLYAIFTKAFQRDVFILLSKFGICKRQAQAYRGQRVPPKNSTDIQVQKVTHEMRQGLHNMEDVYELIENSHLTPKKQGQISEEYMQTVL

| Structure (SMILES) | activity change, negative = inhibition | Potency |
| --- | --- | --- |
| C[C@@H](Oc1ccc(Cl)cc1Cl)C(=O)O | 1.24% |  |
| CCOC(=O)OC1=C(c2cc(C)ccc2C)C(=O)NC12CCC(OC)CC2 (stereo not drawn) | 4.56% |  |
| C=CC(=O)OCCCCOC(=O)C=C | 4.98% |  |
| COP(N)(=S)OC | 1.92% |  |
| S=C(SSC(=S)N1CCCCC1)N1CCCCC1 | -11% [at 42.5 µM] |  |
| CC[C@H](C)[C@H]1O[C@]2(C=C[C@@H]1C)C[C@@H]1C[C@@H](C/C=C(\C)[C@@H](O[C@H]3C[C@H](OC)[C@@H](O[C@H]4C[C@H](OC)[C@@H](O)[C@H](C)O4)[C@H](C)O3)[C@@H](C)/C=C/C=C3\CO[C@@H]4[C@H](O)C(C)=C[C@@H](C(=O)O1)[C@]34O)O2 | 1.28% [at 42.5 µM] |  |
| CCCCOCN(C(=O)CCl)c1c(CC)cccc1CC |  | 61.1 µM (active) |
| CC(C)C(=O)Cl | 0.717% |  |
| O=C(CCl)C(Cl)Cl | 7% |  |
| O=C(O)c1cc[c]([Hg][Cl])cc1 | 4.42% |  |
| c1cc[c]([Sb]([c]2ccccc2)[c]2ccccc2)cc1 | -7.2% |  |
| ClC(Cl)=C(c1ccc(Cl)cc1)c1ccc(Cl)cc1 |  | 28 µM (active) |
| O=C(O)C1C2CCC(O2)C1C(=O)O (stereo not drawn) |  | inactive |
| CCS(=O)(=O)c1cccnc1S(=O)(=O)NC(=O)Nc1nc(OC)cc(OC)n1 | -0.477% |  |
| CCOCCOC(C)=O | -2.08% |  |
| CCCCCCCCCCCCBr | -0.282% |  |
| C=CCC1=C(C)C(OC(=O)C2C(C=C(C)C)C2(C)C)CC1=O (stereo not drawn) |  | 61.1 µM (active) |
| CCC[CH2][Sn]([CH2]CCC)([CH2]CCC)[O]C(=O)c1ccccc1 |  | 17.2 µM (active) |

— PubChem BioAssay (Tox21)
